Each sequence was assayed against T1, PAI-1 wild type, active (human, UniProt P05121 24-402) (assay: branched SELEX with high-throughput sequencing; PAI-1 immobilised on polyclonal anti-PAI-1 antibody; HBS (10 mM HEPES pH 7.4, 140 mM NaCl), 2 mM MgCl2, 2 mM CaCl2, 0.1% BSA; RNA pool 100 nM; PAI-1 captured on antibody-coated wells; 45 min; binding temperature not stated (PAI-1 capture at room temperature); high values mean tight binding). Details: protein: recombinant; tags: N-terminal His6; structured_RNA; 2'-F pyrimidines.
T1 sequence (P05121 24-402): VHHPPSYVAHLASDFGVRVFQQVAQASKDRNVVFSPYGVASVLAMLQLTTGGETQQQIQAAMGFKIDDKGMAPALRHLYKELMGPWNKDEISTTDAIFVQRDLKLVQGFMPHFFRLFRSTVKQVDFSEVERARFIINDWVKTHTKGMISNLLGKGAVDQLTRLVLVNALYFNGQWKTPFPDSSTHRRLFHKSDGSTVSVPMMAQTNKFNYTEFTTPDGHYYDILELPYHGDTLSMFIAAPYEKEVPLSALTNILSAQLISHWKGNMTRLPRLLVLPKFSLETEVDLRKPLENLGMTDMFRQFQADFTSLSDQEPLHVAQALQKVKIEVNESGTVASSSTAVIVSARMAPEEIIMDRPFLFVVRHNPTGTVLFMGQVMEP
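Note: Pool frequency after one selection round with this target divided by frequency before selection.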

Compared with “GGGGCCACCAACGACAUUCGCACUGUAGCUAUGUGGAUAGCGACCAGAAUUUCGUUGAUAUAAAUAGUGCCCAUGGAUC”, “GGGGCCACCAACGACAUUGUACCACGUAGGAUGAAGUCAUCCGAUCACAGUGUUGAUAUAAAUAGUGCCCAUGGAUC” is lower in binding signal: 2.51 enrichment factor for the first, 0.87 enrichment factor for the second.

Going from “GGGGCCACCAACGACAUUUCACACUGUAAGGCCAUGUGCCGACUAGAAAUUGCGUUGAUAUAAAUAGUGCCCAUGGAUC” to “GGGGCCACCAACGACAUUGUAGCAUAAUCAACCUGCGACUGUCGUGUGAUAAGGUUGAUAUAAAUAGUGCCCAUGGAUC”, the binding signal rises from 0.84 enrichment factor to 1.02 enrichment factor.

First: GGGGCCACCAACGACAUUUGGACUGAAUCCAACCUUAUGCGUAAGCAUAGUUCGUUGAUAUAAAUAGUGCCCAUGGAUC
Second: GGGGCCACCAACGACAUUGCCGUAGUUUCUCGAUUCCCAGAGAGACGAUCGAUGUUGAUAUAAAUAGUGCCCAUGGAUC
The binding signal of the first is lower: 2.2 enrichment factor for the first, 4.28 enrichment factor for the second.

Compared with “GGGGCCACCAACGACAUUGAACCACGUAGGCUCGUUUCUGAGCCGAUCUCGAUGUUGAUAUAAAUAGUGCCCAUGGAUC”, “GGGGCCACCAACGACAUUGUCGUAGGCGUCAUAUUAUACUUACGCUGACCAAUGUUGAUAUAAAUAGUGCCCAUGGAUC” is higher in binding signal: 1.62 enrichment factor for the first, 2.09 enrichment factor for the second.

First: GGGGCCACCAACGACAUUAAGUUCGUCCCCGUAAGCUCUUACGGGGUCUAUGCGUUGAUAUAAAUAGUGCCCAUGGAUC
Second: GGGGCCACCAACGACAUUGUGACCCACCAUUAUAUGGUGACUAGUAGCGUGUUGUUGAUAUAAAUAGUGCCCAUGGAUC
The binding signal of the first is higher: 5.92 enrichment factor for the first, 0.17 enrichment factor for the second.

Compared with “GGGGCCACCAACGACAUUACACUGUAGAGAAUACCCAAUUCUCGACUAGAUGCGUUGAUAUAAAUAGUGCCCAUGGAUC”, “GGGGCCACCAACGACAUUUACCGUCUGGGUAACCUUGUACGAUAGUACAGUUCGUUGAUAUAAAUAGUGCCCAUGGAUC” is higher in binding signal: 0.74 enrichment factor for the first, 1.31 enrichment factor for the second.

Compared with “GGGGCCACCAACGACAUUGACUCCUAGUUAUACCGAUUAGGACUUGUAGAUGCGUUGAUAUAAAUAGUGCCCAUGGAUC”, “GGGGCCACCAACGACAUUGCCGUAGUGCAGGGUUGCUUGCAUGAUCAAUUGUUGUUGAUAUAAAUAGUGCCCAUGGAUC” is higher in binding signal: 0.26 enrichment factor for the first, 2.1 enrichment factor for the second.

First: GGGGCCACCAACGACAUUGACCCAUCUCGCGUUUCCGGGAUGACUAGUAGAAUGUUGAUAUAAAUAGUGCCCAUGGAUC
Second: GGGGCCACCAACGACAUUUAGGGUGCCGAUCAUGUCACGUAGGCAUCCGAUACGUUGAUAUAAAUAGUGCCCAUGGAUC
The binding signal of the first is higher: 0.56 enrichment factor for the first, 0.42 enrichment factor for the second.

Going from “GGGGCCACCAACGACAUUAAGUUCGUCCCGCAUGGUACGAUGCGGGUCUAUGCGUUGAUAUAAAUAGUGCCCAUGGAUC” to “GGGGCCACCAACGACAUUUCGCAGCUUCGUAGUACAGGCGCAAGUUGACACAUGUUGAUAUAAAUAGUGCCCAUGGAUC”, the binding signal falls from 6.47 enrichment factor to 1.47 enrichment factor.

Compared with “GGGGCCACCAACGACAUUCAACGUGCACUGUAGCUGUACAAAGCGACCAACGUUGAUAUAAAUAGUGCCCAUGGAUC”, “GGGGCCACCAACGACAUUAUACAGCCGAUCAUGUCACGUAGGCUGUGAUUAACGUUGAUAUAAAUAGUGCCCAUGGAUC” is lower in binding signal: 6.23 enrichment factor for the first, 0.58 enrichment factor for the second.

Going from “GGGGCCACCAACGACAUUUCCGUGAGGAUCUAUGUUGUGGAAAACAACAGUUCGUUGAUAUAAAUAGUGCCCAUGGAUC” to “GGGGCCACCAACGACAUUACGUAGCAUGAUGAGUUUCUCGUCGGCGAUCAGUUGUUGAUAUAAAUAGUGCCCAUGGAUC”, the binding signal falls from 1.09 enrichment factor to 0.98 enrichment factor.

First: GGGGCCACCAACGACAUUCAGCGAUGUAGUGCACAUUGCACGACCAUGAUGGAGUUGAUAUAAAUAGUGCCCAUGGAUC
Second: GGGGCCACCAACGACAUUGAACGUAAGGAGAGUGCGCUUACCGCACAAUGUUUGUUGAUAUAAAUAGUGCCCAUGGAUC
The binding signal of the first is higher: 0.53 enrichment factor for the first, 0.43 enrichment factor for the second.

The sequences below were run against T1, PAI-1 wild type, active (assay: branched SELEX with high-throughput sequencing; PAI-1 immobilised on monoclonal anti-PAI-1 antibody mAb-1; HBS (10 mM HEPES pH 7.4, 140 mM NaCl), 2 mM MgCl2, 2 mM CaCl2, 0.1% BSA; RNA pool 100 nM; PAI-1 captured on antibody-coated wells; 45 min; binding temperature not stated (PAI-1 capture at room temperature); high values mean tight binding). Details: protein: recombinant; tags: N-terminal His6; structured_RNA; 2'-F pyrimidines.

Compared with “GGGGCCACCAACGACAUUGUACCACGUAGGAUGAAGUCAUCCGAUCACAGUGUUGAUAUAAAUAGUGCCCAUGGAUC”, “GGGGCCACCAACGACAUUUGCAUAAUGCAUCUAUAGUCGCUAGAGACUAGCUCGUUGAUAUAAAUAGUGCCCAUGGAUC” is higher in binding signal: 1.37 enrichment factor for the first, 1.69 enrichment factor for the second.

First: GGGGCCACCAACGACAUUUCACACUGUAAGGCCAUGUGCCGACUAGAAAUUGCGUUGAUAUAAAUAGUGCCCAUGGAUC
Second: GGGGCCACCAACGACAUUUGCACACCACGUAGGCAAAUUGCCGAUCGUGCUAUGUUGAUAUAAAUAGUGCCCAUGGAUC
The binding signal of the first is lower: 0.55 enrichment factor for the first, 1.3 enrichment factor for the second.

Going from “GGGGCCACCAACGACAUUUGUCAACCGAUCACGCUUAUAGAGCGACCACGUAGGUUGAUAUAAAUAGUGCCCAUGGAUC” to “GGGGCCACCAACGACAUUGGUCACAUGACCACCGUAUGAUUUACUCAUAGUUCGUUGAUAUAAAUAGUGCCCAUGGAUC”, the binding signal falls from 5.14 enrichment factor to 2.36 enrichment factor.

Compared with “GGGGCCACCAACGACAUUCCAAGAUCACUUGGACCGUGUAUUAAGUACAGUUCGUUGAUAUAAAUAGUGCCCAUGGAUC”, “GGGGCCACCAACGACAUUUGGACUGAAUCCAACCUUAUGCGUAAGCAUAGUUCGUUGAUAUAAAUAGUGCCCAUGGAUC” is lower in binding signal: 4.62 enrichment factor for the first, 3.55 enrichment factor for the second.

Going from “GGGGCCACCAACGACAUUGAACCACGUAGGCUCGUUUCUGAGCCGAUCUCGAUGUUGAUAUAAAUAGUGCCCAUGGAUC” to “GGGGCCACCAACGACAUUAACAACCCGUAGACGUCAUCGUCGAUCGCGUUAGUGUUGAUAUAAAUAGUGCCCAUGGAUC”, the binding signal falls from 2.66 enrichment factor to 1.35 enrichment factor.

Going from “GGGGCCACCAACGACAUUUAUCGAAUUGAUAACCUUACGCGAGAGCGUAGUUCGUUGAUAUAAAUAGUGCCCAUGGAUC” to “GGGGCCACCAACGACAUUGUACUGUAGUCUUGAUUUUAAGACGACCAAAUGUAGUUGAUAUAAAUAGUGCCCAUGGAUC”, the binding signal falls from 9.69 enrichment factor to 1.02 enrichment factor.

Compared with “GGGGCCACCAACGACAUUUGCAUUUGGCAUCCAUAUCGGGCGACCGAUAGUUCGUUGAUAUAAAUAGUGCCCAUGGAUC”, “GGGGCCACCAACGACAUUUACCGUCUGGGUAACCUUGUACGAUAGUACAGUUCGUUGAUAUAAAUAGUGCCCAUGGAUC” is lower in binding signal: 2.86 enrichment factor for the first, 1.53 enrichment factor for the second.

Compared with “GGGGCCACCAACGACAUUUCCUAAACAGGAUCUAUACUCCUAGCGAGUAGUUCGUUGAUAUAAAUAGUGCCCAUGGAUC”, “GGGGCCACCAACGACAUUUGCAAUUUAUGCAACCUUAGCGGAUUCGCUAGUUCGUUGAUAUAAAUAGUGCCCAUGGAUC” is higher in binding signal: 3.43 enrichment factor for the first, 3.88 enrichment factor for the second.

First: GGGGCCACCAACGACAUUUAGCACCAGCUAACCGUACGCUCAACGCGUAGUUCGUUGAUAUAAAUAGUGCCCAUGGAUC
Second: GGGGCCACCAACGACAUUUAGGGUGCCGAUCAUGUCACGUAGGCAUCCGAUACGUUGAUAUAAAUAGUGCCCAUGGAUC
The binding signal of the first is higher: 5.48 enrichment factor for the first, 0.62 enrichment factor for the second.

Compared with “GGGGCCACCAACGACAUUAUACAGCCGAUCAUGUCACGUAGGCUGUGAUUAACGUUGAUAUAAAUAGUGCCCAUGGAUC”, “GGGGCCACCAACGACAUUCAGCGAUGUAGUGCACAUUGCACGACCAUGAUGGAGUUGAUAUAAAUAGUGCCCAUGGAUC” is lower in binding signal: 0.81 enrichment factor for the first, 0.44 enrichment factor for the second.
